Shown are actives, neighbours in structure and some others; about 1.4% of the full set was active somewhere.
RXFP1 agonist: activates the human relaxin receptor RXFP1; HEK293T-RXFP1 cAMP TR-FRET, 30 min; response scale: percent of porcine relaxin response, buffer zero; Potency, µM (doses to about 57.5 µM), for the others: at the highest dose activation, most hits filed as activators; 370,000 compounds, 0.3% hits; AID 2676; further: potency means the concentration at half of the fitted maximal effect; on the % scale 0 is the no-effect control and ±100 the full control effect; nearly all actives have a fitted effect of over 60% in size
Target sequence (Q9HBX9 whole entry, looked up): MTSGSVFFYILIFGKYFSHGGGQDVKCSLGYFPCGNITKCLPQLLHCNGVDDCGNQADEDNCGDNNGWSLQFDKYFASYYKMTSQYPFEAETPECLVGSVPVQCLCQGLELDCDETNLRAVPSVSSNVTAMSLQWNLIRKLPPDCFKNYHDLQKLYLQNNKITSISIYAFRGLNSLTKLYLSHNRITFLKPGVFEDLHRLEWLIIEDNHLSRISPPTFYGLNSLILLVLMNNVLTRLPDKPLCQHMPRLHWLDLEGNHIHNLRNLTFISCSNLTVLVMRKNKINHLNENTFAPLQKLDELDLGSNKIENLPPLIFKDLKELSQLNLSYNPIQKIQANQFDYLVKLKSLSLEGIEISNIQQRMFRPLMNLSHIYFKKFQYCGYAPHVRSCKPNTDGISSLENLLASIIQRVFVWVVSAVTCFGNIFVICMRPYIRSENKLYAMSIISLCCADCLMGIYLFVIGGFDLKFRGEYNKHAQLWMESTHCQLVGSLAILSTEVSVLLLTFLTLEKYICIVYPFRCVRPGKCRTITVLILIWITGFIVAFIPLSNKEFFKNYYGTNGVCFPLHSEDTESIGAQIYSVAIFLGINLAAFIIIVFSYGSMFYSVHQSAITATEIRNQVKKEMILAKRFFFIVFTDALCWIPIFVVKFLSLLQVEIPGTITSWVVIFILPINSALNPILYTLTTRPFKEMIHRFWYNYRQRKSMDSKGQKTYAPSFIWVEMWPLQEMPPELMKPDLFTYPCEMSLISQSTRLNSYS
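HEK293T cells stably expressing RXFP1 were pretreated with the PDE4 inhibitor Ro 20174, exposed to compounds for 30 min at 37C, lysed, and cAMP was read by TR-FRET. Data normalized to buffer (basal) and 29 nM porcine relaxin (100%).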
GRP78 ERSR act: induces the endoplasmic reticulum stress response in human glioma cells | U87-MG GRP78 promoter luciferase reporter, 16 h | Potency, µM, for the others: at the top dose activation, actives largely listed as activators | 420,000 compounds, 0.02% hits; further: potency means the concentration at half of the fitted maximal effect; series mostly up to about 76 µM; % of control where 0% means no effect; nearly all actives have a fitted effect of over 35% in size
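Stably transfected U87-MG human glioma cells carrying a GRP78-based luminescent sensor were seeded at 1000 cells/well, pin-dosed with compounds and incubated 16 h. Luciferase reagent was then added, and end-point luminescence was read after 10 min at room temperature.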
KCNH2 3.1 block: KCNH2 3.1 (human) potassium channel inhibition; U2OS KCNH2 3.1, thallium flux FluxOr; hits give low values; 340,000 compounds, 0.95% hits; activity change, % (tested at about 1.8 µM);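 active means maximum activity change below -70%; inconclusive means maximum activity change from -70% to -50%; inactive means maximum activity change above -50%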;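 further: thallium influx rate constant from kinetic fluorescence after stimulation buffer; on the % scale 0 is the no-effect control and ±100 the full control effect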
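FluxOr-based Tl+ influx in U2OS cells transduced with KCNH2 3.1 virus; rate constants normalized to DMSO controls.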
KCNH2 WT inh: inhibitors of human wildtype KCNH2 potassium channel; Q12809; U2OS, BacMam KCNH2, thallium flux FluxOr; hits give low values; activity change, % at 1.84 µM; 340,000 compounds, 0.37% hits;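 active means maximum activity change below -70%; inconclusive means maximum activity change between -70% and -50%; inactive means maximum activity change above -50%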; further: on the % scale 0 is the no-effect control and ±100 the full control effect
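U2OS cells were transduced with wild-type KCNH2 virus (2.03 x 10^8 / mL) for 4 h at room temperature, then cultured overnight at 37 C. Thallium flux was read with FluxOr dye. Rate constants were normalized to DMSO controls.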
RXFP1 antagonist: RXFP1 (human) relaxin receptor antagonism; 350,000 compounds, 0.59% hits; activity change, negative = inhibition, % at 57.5 µM; HEK293-RXFP1, relaxin-stimulated cAMP HTRF, 30 min; hits give low values; Q9HBX9;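 active means activity change of -60% or lower, but not beyond a set lower limit; inconclusive means change between -60% and -40%, or beyond the set limit; inactive means change above -40%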; further: on the % scale 0 is the no-effect control and ±100 the full control effect
PTHR1 agonist: PTHR1 (human) receptor agonism; 410,000 compounds, 0.075% hits; Potency, µM (highest dose often 115 µM), without a hit: top-dose activation, most hits filed as activators; Q03431; AID 743266; HEK293 GP2 PTHR1 cells, GloSensor cAMP luminescence, 1 h; further: potency means the concentration at half of the fitted maximal effect; nearly all actives have a fitted effect of over 55% in size
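HEK-293-derived GP2 cells expressing PTHR1 and a GloSensor cAMP reporter, 3,000/well, plated overnight, given luciferin plus IBMX (each 0.5 mM as added) for 1 h at 37 °C, then compound for 1 h at 37 °C. Luminescence was read after 15 min at room temperature.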
Starred values were filed as active, the others as inactive; i = inactive; ? = inconclusive; . = no result given; + = active, no number; [ ] = another dose, or the depositor's remark. Unless noted, the call rests on the fitted dose curve; in most records, active means well fitted curve in the direction sought with a large enough effect; inconclusive means small, poorly fitted or top-dose-only effect, or another doubt; inactive means no such curve, though single readings can be large; an effect the other way counts as inactive or inconclusive.

SMILES	RXFP1 agonist	GRP78 ERSR act	KCNH2 3.1 block	KCNH2 WT inh	RXFP1 antagonist	PTHR1 agonist
CCc1ccc(NC(=O)CSc2nc(-c3ccccc3)c(C#N)c(=O)[nH]2)cc1	25µM*	-1%	.	.	5	21%
COc1ccc(NC(=O)c2c(NCc3cccc(F)c3)sc3c2CCC3)c(OC)c1	1%	-9%	.	.	-62*	-12%
CCc1ccc(NC(=O)N2CC(C)Oc3ccc(C)cc32)cc1 (stereo unspecified)	0%	0%	.	.	-62*	-12%
C=CCC[C@@H](Cc1ccc(F)cc1)C(=O)OC[C@@H](Cc1c[nH]c2ccccc12)NC(=O)[C@H](CC=C)CC(=O)NCCO	.	-1%	5	2	.	i
CCOc1nc(Nc2ccc(F)cc2)nc(N2CCN(c3ccc(OC)cc3)CC2)n1	0%	-4%	?	-3	-4	-12%
CCCCCCOc1ccc(C2C(=O)N(C3CCCCC3)CC(=O)N2CCC)cc1 (stereo unspecified)	0%	-4%	.	.	-69*	-32%
CC(C)S(=O)(=O)c1oc(-c2cccs2)nc1S(=O)(=O)c1ccc(F)cc1	2%	-11%	.	.	-79*	-5%
COc1cc(C#N)c(NC(=O)CN2CCC(C(N)=O)CC2)cc1OC	-2%	-1%	16	-2	-5	i
COc1ccccc1C(=O)Nc1c(C(=O)N(CCN(C)C)Cc2ccco2)oc2ccccc12	3%	1%	-15	-37	-5	i
COc1ccc(-n2nc(C(=O)NCC(=O)NCCCN3CCOCC3)c3ccccc3c2=O)cc1OC	14µM*	-3%	5	-4	11	-7%
Cc1cc(NCCCN2CCOCC2)n2ncc(-c3ccc(Cl)cc3)c2n1	7%	5%	-1	16	13	i
CCC(C)NC(=O)C(Cc1ccccc1)NS(=O)(=O)c1ccc2c(c1)CCC(=O)N2 (stereo unspecified)	-1%	-6%	-6	-6	-71*	i
CCNC(=S)N/N=C/c1cc(C)n(-c2ccc(Cl)cc2)c1C	0%	11%	-8	7	-18	-4%
COC(=O)c1ccsc1NC(=O)CSc1nnnn1-c1ccccc1SC	3%	-3%	-88*	-22	4	-28%
CC1=NNC(=O)/C1=C\c1cn(-c2ccccc2)nc1-c1ccccc1	-5%	-12%	-18	-5	-73*	-38%
CCCC(C)Sc1nc2c([nH]1)c(=S)n(C)c(=O)n2C (stereo unspecified)	.	-2%	-15	-157*	-22	-32%
COc1ccc(C2CC(c3cccs3)=NN2C(=S)Nc2ccccc2)cc1OC (stereo unspecified)	-1%	-1%	7	3	3	i
Cc1c(NS(=O)(=O)c2cccs2)cccc1-c1nc2cccnc2s1	6%	5%	-87*	-3	8	-41%
CCCn1c(N2CCN(S(=O)(=O)Cc3ccccc3)CC2)nc2ccccc21	1%	-4%	-36	-3	-1	-84%
N#CC(C#N)=C1NC(N)=C(C#N)C(c2ccccc2)=C1C#N	28µM*	.	.	.	.	.
O=C(Nc1ccccc1N1CCCC1)c1cc(S(=O)(=O)N2CCOCC2)ccc1Cl	-1%	-1%	3	-6	-11	-4%
CC(C)OC(=O)Cn1c(=O)sc2ccccc21	0%	-2%	-1	-13	-5	?
COc1ccc(C2C(C#N)=C(N)OC3=C2C(=O)CC(C)(C)C3)cc1Cn1nc(C)c([N+](=O)[O-])c1C (stereo unspecified)	0%	-4%	3	9	-8	i
O=Cc1ccc(N2CCCC2)o1	-1%	-6%	1	7	-3	i
c1ccc(N2CCN(C3CC4CCC3C4)CC2)cc1 (stereo unspecified)	1%	0%	-5	-4	-8	i
SMILES	RXFP1 agonist	GRP78 ERSR act	KCNH2 3.1 block	KCNH2 WT inh	RXFP1 antagonist	PTHR1 agonist
OCCCNCc1ccc(N(c2ccccc2)c2ccccc2)cc1	0%	-8%	-27	8	-69*	i
Cn1c(N)c(-c2ccccc2)c2ccc([N+](=O)[O-])cc2c1=O	2%	-6%	-6	16	-26	i
COc1ccc(N2CCN(CCNC(=O)Nc3cccc(C)c3C)CC2)cc1	6%	-1%	-5	10	10	i
O=C(Nc1ccc(OC(F)(F)F)cc1)Nc1cccc([N+](=O)[O-])c1	-1%	2%	-9	-2	-74*	-35%
Cc1ccc(-c2nc(NC(=O)c3nn(C)cc3[N+](=O)[O-])sc2C)cc1C	-2%	-16%	-82*	4	10	-70%
CCCc1ccc(OCc2ccc(C(=O)NCc3cccnc3)o2)c(OC)c1	-2%	14%	15	.	-1	-41%
Cc1ccc(-n2c(=O)c3ccc(C(=O)NCc4ccccc4Cl)cc3n(Cc3cccc(F)c3)c2=O)cc1	32µM*	-2%	.	.	.	i
CC(C)CN(C(=O)CCC(=O)OCc1ccc(Cl)cc1Cl)c1c(N)n(CC(C)C)c(=O)[nH]c1=O	0%	-3%	9	22	-6	i
CCC1CCC(N2CCN(c3ccc(F)cc3)CC2)CC1 (stereo unspecified)	0%	-4%	-24	47	-3	-17%
CS(=O)(=O)c1ccc(C(=O)OCC(=O)NC23CC4CC(CC(C4)C2)C3)cc1[N+](=O)[O-]	0%	-5%	22	1	-65*	i
COc1ccc(C(=O)CNc2cccc(F)c2)cc1	-1%	1%	-91*	2	10	i
CN(C)CCC1(C2=CCCC2)CC/C(=C/c2ccc(Cl)cc2)C1=O (stereo unspecified)	.	-10%	?	?	-73*	i
CCc1ccc(NC(=O)CNC(=O)[C@@H]2Cc3ccccc3CN2C(=O)OC(C)(C)C)cc1	0%	0%	-5	-6	-12	i
CCC(O)CNc1nc(-n2nc(C)cc2C)nc2sc3c(c12)CCCC3 (stereo unspecified)	5%	.	.	.	.	.
c1cc(-c2nnc3n2CCCCC3)ccn1	1%	-3%	-32	-21	4	i
CCCCN1C(=O)C(CC(=O)NCc2cccc3ccccc23)CC(C(=O)N(C)C)=C1C (stereo unspecified)	.	-5%	-91*	7	10	0%
C=CCn1c(SCC(=O)Nc2ccc3c(c2)CCC3)nnc1-c1cccs1	-1%	-6%	-76*	-94*	14	i
Nc1ccc(-c2nc3cc(N)ccc3o2)cc1	?	-8%	30	-11	19	-16%
Cc1ccc(C)c(OCCC(=O)OCC(=O)N(C)c2c(N)n(Cc3ccccc3)c(=O)[nH]c2=O)c1	1%	-2%	6	1	-64*	i
CC(CCc1ccccc1)NC(=O)c1ccccc1F (stereo unspecified)	4%	-2%	17	-6	-5	i
CC(=O)Nc1ccc(NC(=O)CN(C)S(=O)(=O)c2ccc3c(c2)CCC(=O)N3)cc1	0%	-4%	-8	-12	-86*	i

Compound activity (PubChem BioAssay)
